High-throughput results from PubChem BioAssay.
The full list was thinned out, with hits kept by preference.
Dicer processing: inhibitors of human Dicer processing of pre-microRNA; Q9UPY3; cat-ELCCA pre-miR-21 Dicer processing, chemiluminescence; stronger effect = higher value; z-score at 25 µM; 47,000 compounds, 6% hits; in the data active = z-score above about 3, passing the limit was not always enough;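 note: plate controls were vehicle for no effect and no enzyme for full effect; higher signal means more uncleaved substrate so more Dicer inhibition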
Active calls of the source: *.

SMILES	Dicer processing
Nc1nc2ccc(CC(=O)O)cc2s1	-2.3
CC1CCC(N2CCN(C(=O)c3ccco3)CC2)CC1 (stereo not given)	0.07
O=C1CC(N2CCN(c3ccccc3)CC2)C=C1Nc1ccc(Cl)cc1 (stereo not given)	1.9
COc1ccccc1N1CCN(C(=O)C2CCCCC2)CC1	-0.28
CCc1ccc(C2C(C(=O)OCC3CCCO3)=C(C)NC3=C2C(=O)CC(C)(C)C3)cc1 (stereo not given)	7*
CC(=O)C(C)(C)OC(=O)N1CCOCC1	-0.55
Cc1ccc(/C(O)=C2/C(=O)C(=O)N(CCCN(C)C)C23C(=O)N(C)c2ccccc23)cc1F (stereo not given)	-0.29
COc1cc2nc(-c3cccc(OC(C)=O)c3)oc(=O)c2cc1OC	1.6
CC12CN3CC(C)(CN(C1)C3c1ccc([N+](=O)[O-])o1)C2 (stereo not given)	0.27
CCOC(=O)N/N=C/c1cccc2ccccc12	-0.13
Nc1ccc(CCc2nc3ccccc3o2)cc1	6.6*
CN1/C(=C\c2cc[n+](C)cc2)Sc2ccccc21	1.6
CCCC(=O)c1cc2cc(Br)ccc2oc1=O	-0.31
COc1ccc(Cc2nnc(Nc3ccc(C)cc3)o2)cc1OC	1.6
O=C(O)c1ccc2c(=O)n(-c3ccccc3)c(=O)[nH]c2c1	-0.81
O=C(O)CCC(=O)N1CCCc2ccccc21	2.3
CCSCCOC(=O)C1=C(C)NC2=C(C(=O)CC(c3ccccc3)C2)C1c1ccccc1F (stereo not given)	4*
Cc1ccc(OCc2nc(C#N)c(NCCCN(C)C)o2)cc1	2.2
Cc1c2c(=O)n(-c3nc4ccccc4s3)nc-2cc(O)n1Cc1ccccc1	0.33
CCSCCOC(=O)C1=C(C)NC2=C(C(=O)CCC2)C1c1ccc(OC)c(OC)c1 (stereo not given)	4.8*
Cc1nnc(SCc2cc(=O)n3c(nc4ccccc43)[nH]2)s1	-1.9
Nc1nc(Sc2cc(-n3cccc3)c(Cl)cc2[N+](=O)[O-])n[nH]1	2.4
CCOC(=O)C1=C(C)NC2=C(C(=O)CC(c3ccccc3)C2)C1c1cccc2ccccc12 (stereo not given)	0.44
O=C1C(=O)N(CCCN2CCOCC2)C(c2cccnc2)/C1=C(\O)c1ccc(F)cc1 (stereo not given)	3.5*
NNC(=O)CNC(=O)c1c(F)cccc1F	-2
SMILES	Dicer processing
S=c1[nH]nc(Cc2ccccc2)n1-c1ccc(Cl)cc1	-0.95
O=C1NCCCC1C(=O)N1CCN(C(=O)c2ccco2)CC1 (stereo not given)	-1.3
O=C(CC1SC(=Nc2ccc(C3CCCCC3)cc2)NC1=O)Nc1ccc(C2CCCCC2)cc1 (stereo not given)	0.93
Cn1c2ccccc2c2nnc(SCC(=O)O)nc21	0.4
CCCc1cc(-c2n[nH]c(C)c2-c2ccc(C(=O)OCC)o2)c(O)cc1O	3.9*
CCSc1ccc(/C(N)=N/OC(=O)C(C)(C)C)cn1	-0.49
O=C(OCCSCc1cc([N+](=O)[O-])cc2c1OCOC2)c1ccc(Cl)cc1	0.23
O=C(CSc1nnc2c(n1)[nH]c1ccccc12)Nc1nc2ccccc2s1	5.4*
CCOC(=O)c1c[nH]c2c(-c3ccccc3)c(C(F)(F)F)sc2c1=O	0.13
COC(=O)CSc1nc2sc3c(c2c(=O)n1-c1ccc(OC)cc1)CCCC3	24
Cc1ccc(S(=O)(=O)Nc2ccc(-c3cn4cccc(C)c4n3)cc2)c(C)c1	6.1*
CC(=O)n1c2c(c3ccccc31)OC(N)=C(C#N)C2c1ccc(Cl)cc1 (stereo not given)	-0.43
CC(C)(C)C(=O)COC(=O)Cn1nnc(N2CCCC2)n1	1.1
CCSCCOC(=O)C1=C(C)NC2=C(C(=O)CC(C)(C)C2)C1c1ccsc1 (stereo not given)	11
COc1ccc(NC(C)=O)c(NCc2cc(OC)c(OC)c(OC)c2)c1	-2
COc1cc(C)c(S(=O)(=O)N2CCN(Cc3ccc4c(c3)OCO4)CC2)cc1C	0.76
CC(C(=O)O)c1cccc(Oc2ccccc2)c1 (stereo not given)	-0.07
Cc1ccnc(NC(c2ccc(N(C)C)cc2)c2ccc3cccnc3c2O)c1 (stereo not given)	6.3
CC1=C(C(=O)OC2CCCCC2)C(c2ccccc2Br)CC(=O)N1 (stereo not given)	0.28
C=CCN1CCc2c(cc(O)c(O)c2Br)[C@@H](c2ccccc2)C1	-3.7
Cc1ccc(S(=O)(=O)Nc2nc(-c3ccc(C)c(Cl)c3)c(C)s2)cc1	3.3*
CSc1ccc(C2Nc3ccc(C)cc3-c3cc(C)nn32)cc1 (stereo not given)	-0.31
CC1(C)Cc2c(c(N3CCOCC3)nc3sc(C(=O)c4ccccc4)c(N)c23)CO1	3.2*
CSc1cccc(NC2OC(=O)c3ccccc32)c1 (stereo not given)	-4.3
CC1=C2CCCC2CC/C1=N\Nc1nc(-c2ccccc2)cs1 (stereo not given)	0.7
SMILES	Dicer processing
CCCS(=O)(=O)N1CCN(C2CCN(C(=O)OCC)CC2)CC1	-1.1
COC(=O)c1noc(C)c1-c1ccnn1S(=O)(=O)c1cccc(C(F)(F)F)c1	-0.95
Cn1cccc1CNCCCN1CCOCC1	1.3
CCc1ccc(C2C(C(=O)OC(C)C)=C(C)NC3=C2C(=O)CCC3)cc1 (stereo not given)	-0.57
CCc1cc2c(=O)c(-c3nc4ccccc4n3C)coc2cc1O	-0.27
CSc1c(-c2cccs2)c(N)nn1S(=O)(=O)c1ccccc1	3.9*
Cn1c2c(c(=O)n(C)c1=O)C(c1ccc(-c3ccccc3)cc1)C1=C(N2)c2ccccc2C1=O (stereo not given)	-0.25
COc1ccc(S(=O)(=O)n2cnc3cc(C)c(C)cc32)c2ccccc12	9.2
NC(=O)c1c(NC(=O)c2ccc(Cl)cc2)sc2c1CCCC2	-1.1
O=c1c(Cc2ccc(Cl)c(Cl)c2)c(-c2ccccc2)oc2ccccc12	0.01
NC(=NC(=O)CCn1c(=O)oc2ccccc21)c1ccc(Cl)cc1	-0.2
S=c1[nH]nc(-c2ccc(Cl)cc2)n1/N=C/c1cccnc1	-2
Cc1ccc2nc(-c3ccc(N)cc3)[nH]c2c1	4*
COC(=O)CSC1=C(C#N)C(c2ccc(C)cc2)CC(=O)N1 (stereo not given)	0.65
O=C1CSC(=O)N1C(c1ccccc1)(c1ccccc1)c1ccccc1	4.5*
Cn1c(=O)c2c(-c3ccc(F)cc3)ccnc2n(C)c1=O	0.55
CC(=O)c1ccc(N2CCN(S(=O)(=O)c3ccc(S(=O)(=O)c4ccccc4)s3)CC2)cc1	-0.13
COC(=O)C1=C(C)NC2=C(C(=O)CCC2)C1c1ccc2c(c1)OCC2 (stereo not given)	2.3
COc1ccc2nc(N)sc2c1	0.42
CSCCC(NC(=O)c1ccc(C(F)(F)F)cc1)c1n[nH]c(=S)n1C (stereo not given)	7.9
O=C(/C=C/c1cccs1)Oc1ccccc1/C=N/N=C1\SCC(=O)N1c1cccc(F)c1	5.4
Cc1nc(-c2ccc(NS(=O)(=O)c3ccc(Oc4cccc(Cl)c4C#N)cc3)cc2)cs1	2.7
COC(=O)C1=C(C)Nc2nc3ccccc3n2C1c1ccc(F)cc1 (stereo not given)	-0.38
CCOC(=O)C(=CNc1cc(C(F)(F)F)cc(C(F)(F)F)c1)C(=O)OCC	-0.27
O=C1C2C3c4ccccc4C(c4ccccc43)C2C(=O)N1CCO (stereo not given)	4.6*
SMILES	Dicer processing
C=CCNc1nc(-c2ccc(O)c(OC)c2)cs1	-0.25
CC1=C(C(=O)OC(C)C)C(c2cccc(F)c2)C2=C(CCCC2=O)N1 (stereo not given)	-0.53
O=C1C2C(C(=O)C3C1[C@H]1C=C[C@@H]3C1)[C@H]1C=C[C@@H]2C1 (stereo not given in full)	-0.93
Cc1cc(NC(=O)CCC(=O)O)n(C)n1	0.37
COc1ccc(CCN2C(=O)CCC(C(=O)O)C2c2cc(OC)c(OC)c(OC)c2)cc1OC (stereo not given)	0.49
Cc1ccc(S(=O)(=O)/C(C#N)=N/O)cc1	-0.91
Cc1nn(C)c(Cl)c1S(=O)(=O)Nc1ccc(Oc2ccc(F)cc2)cc1	3.2*
CCOC(=O)c1cc2c(N)c(C(=O)OCC)sc2nc1C(F)(F)F	-0.26
CN(C)Cc1ccc(O)c(CN(C)C)n1	-1.7
O=c1oc(/C=C/c2ccccc2)nc2sc3c(c12)CCC3	4.8*
COc1cc(C2N3CC4(C)CN2CC(C)(C3)C4)ccc1O (stereo not given)	2.7
